About 79,000 compounds went through this panel and 15% of them were active in at least one assay; those are over-represented in the sample as a whole. A number with no mark means an inactive call. Active and inactive are the calls of the source. Cut-off read from the data, not from the text of the source: active = growth inhibition above about 70%; inactive = the rest.

The nature of this test: NCI Yeast Anticancer Drug Screen. Data for the rad50 strain (AID 155).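 Note: 0% = growth of vehicle-only cultures of the same strain.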 As to conditions: S. cerevisiae rad50 strain growth inhibition; at 5.0 µM (retest, dose inferred, filed as 0.5); stronger effect = higher value. In outline: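 DNA repair mutant yeast, compound exposure, growth read-out; inhibition is taken relative to vehicle.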
Turning to `C=C1C(=O)OC2/C=C(\C(=O)O)CC/C=C(\C)CC(OC(=O)/C=C(\C)CC)C12` (stereo not given), the growth inhibition is -1%. Consider `O/N=C(/Cc1nc2cc(Cl)c(Cl)cc2nc1C/C(=N/O)c1ccncc1)c1ccncc1`, for which the growth inhibition is 5%. In the case of `Cc1cc(NC(=S)SCc2ccc3c(c2)OCO3)ccc1Br` it was 38%. In the case of `CN1C(=O)OC(C)(c2ccccc2)C1=O` (stereo not given) it was -3%; in that of `O=C1c2ccccc2C(=O)c2c1cccc2[N+](=O)[O-]`, 84% (active). In the case of `O=[N+]([O-])c1ccccc1Oc1ccc([N+](=O)[O-])c(C(F)(F)F)c1` it was -4%; in that of `Cc1ccc(O)c(N=Nc2ccc(Cl)cc2)c1`, 0%. For `CC(C)Cc1cc2c(cc1O)CCC1C2CC[C@@]2(C)C1CC[C@@H]2O` (stereo not given in full), the growth inhibition is -10%. Next, `CCOC(=O)CC1(C)C(=O)CCCC1=O`: 3%; `OC(c1cc(-c2ccc(Cl)cc2Cl)nc2ccccc12)C1CCCCN1` (stereo not given): -6%; `COc1ccc(N=Cc2cc(Br)cc(Br)c2O)cc1.COc1ccc(N=Cc2cc(Br)cc(Br)c2O)cc1.[Co]`: 79% (active). Next, `Cc1ccc[n+](CC(=O)C2CCC3C4CC=C5CC(O)CCC5(C)C4CCC23C)c1` (stereo not given): 2%. Next, `CN(C)CC(C)(C)C(/C=C/c1ccccc1)=N\Nc1ccccc1`: 3%.

Regarding `COC1(OC)C2(Cl)C(Cl)=C(Cl)C1(Cl)C1C2C2CC1(C(=O)O)c1ccccc12` (stereo not given), the growth inhibition was 29%. In the case of `NC(N)=N/N=C(\c1ccc(F)cc1)c1ccc(C(F)(F)F)cc1`, the growth inhibition was 5%. For `O=C1CC(c2ccccc2Cl)C(c2ccccc2Cl)C1` (stereo not given), the growth inhibition is -2%. Next, `O=C(Cl)c1ccc(N=Nc2ccccc2)cc1`: 2%; `O=[N+]([O-])c1ccccc1N=Nc1c(O)[nH]c2ccc(S(=O)(=O)O)cc12`: 73% (active). In the case of `Cc1ccccc1N=NC(C(=O)c1ccccc1)C(=O)c1ccccc1` it was 7%; in that of `CCCCC(CC)(COC(C)=O)COC(C)=O`, -3%; in that of `NCCOB(c1ccccc1)c1ccccc1`, 12%. For `O=C(Nc1ccccc1C(=O)O)c1ccccc1`, the growth inhibition is -7%.

Take `O=[N+]([O-])c1ccc(Sc2c3ccccc3nc3ccccc23)nc1`: the growth inhibition was 94% (active). In the case of `Cc1oc2c(c1C(=O)c1ccccc1)C(=O)c1ccccc1C2=O` it was 33%; in that of `OC1(c2ccccc2)CCN(c2c3ccccc3nc3ccccc23)CC1`, 0%.
